Measured values: PubChem BioAssay AID1851 (National Center for Advancing Translational Sciences (NCATS), 2009)
The campaign covered roughly 16,000 compounds. About 5,100 (32%) were called active. Inconclusive results (about 25%) are left out. The call rests on the fitted dose curve; in most records, active means well fitted curve in the direction sought with a large enough effect; inconclusive means small, poorly fitted or top-dose-only effect, or effect the other way; inactive means no such curve, though single readings can be large or run the other way. This is one part of the list.

target: Cytochrome P450 3A4 (Homo sapiens) (UniProt P08684); assay: Cytochrome panel assay with activity outcomes; conditions: recombinant CYP, pro-luciferin dealkylation, luminescence, p450-cyp3a4; series mostly up to 57.1 µM; activity, negative = inhibition: at the top concentration
Sequence (P08684 whole entry, looked up): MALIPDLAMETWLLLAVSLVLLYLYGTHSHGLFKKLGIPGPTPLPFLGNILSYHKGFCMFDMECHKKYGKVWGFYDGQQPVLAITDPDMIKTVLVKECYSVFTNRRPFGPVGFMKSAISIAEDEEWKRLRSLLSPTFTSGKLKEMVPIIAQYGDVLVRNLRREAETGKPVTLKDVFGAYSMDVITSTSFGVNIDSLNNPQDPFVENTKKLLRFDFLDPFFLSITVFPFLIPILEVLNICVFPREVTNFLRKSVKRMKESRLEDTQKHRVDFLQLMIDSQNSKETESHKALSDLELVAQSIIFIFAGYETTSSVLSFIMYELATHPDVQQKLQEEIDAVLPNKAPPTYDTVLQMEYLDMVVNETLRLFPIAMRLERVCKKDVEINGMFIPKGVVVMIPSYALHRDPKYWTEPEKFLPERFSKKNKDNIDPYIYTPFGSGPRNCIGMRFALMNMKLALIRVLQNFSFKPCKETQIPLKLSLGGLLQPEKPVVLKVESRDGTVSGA
On the % scale 0 is the no-effect control and ±100 the full control effect.

| SMILES | activity, negative = inhibition | AC50 |
| --- | --- | --- |
| CS(=O)(=O)N1CCC2(CC1)CN(c1ccc(-c3ccccc3)cc1)C2 | -13.5% (inactive) |  |
| O=C1/C(=C\c2ccc(Br)o2)SC(=Nc2ccccc2)N1c1ccccc1 | -27.8% (inactive) |  |
| Cn1cc(C(=O)OCC2CCN(CCNS(C)(=O)=O)CC2)c2ccccc21 | -3.41% (inactive) |  |
| O=C(NCc1ccco1)C(c1ccccc1)N(C(=O)Cc1cccs1)c1ccccc1F (stereo not given) |  | 0.794 µM (active) |
| CC(=O)Nc1cccc(N2C(=O)CCC2=O)c1 | -4.58% (inactive) |  |
| Cc1ccc(COc2ccc(Br)cc2/C=N/O)cc1 |  | 7.94 µM (active) |
| N#Cc1cccc(-c2nc(NCc3cccs3)c3ccccc3n2)c1 |  | 3.98 µM (active) |
| Cc1ccc(C2NC(c3ccc(C)cc3)C(C)C(=NO)C2C)cc1 (stereo not given) |  | 14.1 µM (active) |
| Cc1ccc(NC(=O)c2cc(NC(=O)CCC(=O)O)ccc2N2CCCCC2)cc1 | 8.65% (inactive) |  |
| CCOc1ccc(NCc2nnc(SCc3ccccc3Cl)n2-c2ccccc2)cc1 |  | 14.1 µM (active) |
| Cc1nc2c(OCc3ccccc3)cccn2c1CC#N |  | 15.8 µM (active) |
| CC(C)(C)c1ccc(S(=O)(=O)/C=C\C#N)cc1 |  | 25.1 µM (active) |
| CC(C)(C)NC(=O)CN(Cc1cccs1)C(=O)CCC(=O)Nc1nccs1 |  | 4.47 µM (active) |
| O=C(COc1ccccc1)Nc1cc(C(F)(F)F)ccc1N1CCCC1 |  | 3.98 µM (active) |
| Cc1nn(C(C)C(=O)Nc2sc3c(c2C#N)CCCC3)c(C)c1[N+](=O)[O-] (stereo not given) |  | 15.8 µM (active) |
| Cc1nnc(NC(=O)CCC(=O)NCc2cccs2)s1 | -18.9% (inactive) |  |
| COc1ccc(S(=O)(=O)N2CCN(CC(=O)Nc3cccc(F)c3)CC2)cc1 |  | 7.94 µM (active) |
| CC(C)CO/N=C1/C[C@@H](O)[C@@H](O)[C@@H]2[C@@H]3C(=O)N(Cc4ccc5c(c4)OCO5)C(=O)[C@H]3CC[C@H]12 |  | 1 µM (active) |
| O=C(O)CN1CCN(Cc2ccc(F)cc2Cl)C1=O |  | 2.24 µM (active) |
| COc1ccc(-n2nnnc2/C=C\Nc2ccccc2C(=O)c2ccccc2)cc1 | 19.1% (inactive) |  |

| SMILES | activity, negative = inhibition | AC50 |
| --- | --- | --- |
| COc1ccc(N(C)C(=O)c2ccc3nc(-c4ccccc4)c(-c4ccccc4)nc3c2)cc1 |  | 7.94 µM (active) |
| O=C1CN2CCN(CC2)CC(=O)Nc2ccc(cc2)S(=O)(=O)c2ccc(cc2)NC(=O)CN2CCN(CC2)CC(=O)Nc2ccc(cc2)S(=O)(=O)c2ccc(cc2)N1 | -29.8% [at 11.4 µM] (inactive) |  |
| COc1cc2c(cc1OC)C(C(=O)N1CCN(c3ccccn3)CC1)C(c1cccs1)N(C)C2=O (stereo not given) |  | 4.47 µM (active) |
| COc1ccc(O[C@H]2C=C[C@@H](c3ccccc3)O[C@@H]2CO/N=C\[C@@H](C)[C@H](OCc2ccccc2)C(C)C)cc1 |  | 3.98 µM (active) |
| CCC(C)NS(=O)(=O)c1ccc(NC(=O)CCC2CCCCC2)cc1 (stereo not given) | 14.9% [at 2.29 µM] (inactive) |  |
| CCC1(C)Cc2c(sc3nnn(CC(=O)Nc4ccc(C)cc4)c(=O)c23)CO1 (stereo not given) |  | 14.1 µM (active) |
| COc1ccccc1-c1nc(NCc2cccnc2)c2ccccc2n1 |  | 10 µM (active) |
| CCCNC(=O)CC(NS(=O)(=O)c1ccc(Cl)cc1)c1ccco1 (stereo not given) |  | 22.4 µM (active) |
| CC(C)(C)C(=O)NC(=C(Cl)Cl)P(=O)(O)O | 10.5% (inactive) |  |
| Cc1ccc(NC(=O)CCc2ccc(S(=O)(=O)NC3CCCCC3)cc2)cc1 |  | 0.891 µM (active) |
| C/C(CC(=O)NCc1ccco1)=N\NC(=O)Cc1cccc2ccccc12 | -8.55% [at 2.29 µM] (inactive) |  |
| CC(=O)N1c2c(cc(Br)cc2S(=O)(=O)NCC2COc3ccccc3O2)CC1C (stereo not given) |  | 7.94 µM (active) |
| CCCCN(Cc1ccccc1)C(=O)c1cnc2n(c1=O)CCS2 | -24.7% (inactive) |  |
| COc1ccc(-c2cnnn2-c2ccc(NC(=O)c3ccco3)cc2)cc1OC |  | 1 µM (active) |
| Cn1c(=O)c2c(ncn2C[C@@H](O)CO)n(C)c1=O | -3.39% [at 25.6 µM] (inactive) |  |
| N[C@@H](Cc1cc(-c2ccc(Cl)cc2Cl)cc(CP(=O)(O)O)c1O)C(=O)O | -5.32% (inactive) |  |
| Nc1ncnc2c1nc(Sc1ccc(Cl)cc1)n2[C@@H]1O[C@H]2COP(=O)(O)O[C@@H]2[C@H]1O | 3.41% (inactive) |  |
| CC1=NN(c2ccccc2)C(=O)/C1=C\N1CC(C)OC(C)C1 (stereo not given) | -26.3% (inactive) |  |
| C/C(=C\c1ccc(Cl)cc1)C(C)(C)C(=O)O | -11.2% [at 11.4 µM] (inactive) |  |
| O=C(O)/C=C(/C(=O)O)[C@]12CCN3CC4=CCO[C@@H]5CC(=O)N[C@@H]1[C@H]5[C@H]4C[C@H]32 | 2.64% [at 11.4 µM] (inactive) |  |

| SMILES | activity, negative = inhibition | AC50 |
| --- | --- | --- |
| CCN(CC)C(=O)c1sc2[nH]c(=S)n(-c3ccccc3)c(=O)c2c1C | -14.5% (inactive) |  |
| CCN(CC)C(=O)CSc1nc2ccc(NC(=O)CSc3nnc(COc4ccccc4C)n3C)cc2s1 | -17.9% [at 2.29 µM] (inactive) |  |
| CCCCCCCCCCCCCCCCCCNC(=O)OC[C@@H](COP(=O)([O-])OCC[n+]1ccsc1)OC | 9.2% (inactive) |  |
| O=S(=O)(O)c1nc2ccccc2n1Cc1ccccc1 | -3.58% (inactive) |  |
| O=C(COc1ccccc1C(=O)N/N=C\c1ccc(O)c(O)c1)N/N=C/c1ccc(O)c(O)c1 | 12.4% [at 2.29 µM] (inactive) |  |
| COc1ccc(NC(=O)c2ccc(COc3ccccc3)o2)cc1 |  | 22.4 µM (active) |
| O=C(NNS(=O)(=O)c1ccc(Cl)cc1)NC1CCCCC1 | 14.5% (inactive) |  |
| CCOC(=O)CN(c1ccccn1)S(=O)(=O)c1ccccc1 | -29.6% (inactive) |  |
| CCOC(=O)c1c(C)c(C(=O)N2CCN(C(=O)c3ccco3)CC2)c(C)n1C | -17.8% (inactive) |  |
| CC1(C)N=C(N)N=C(N)N1c1cccc(OCc2cccc([N+](=O)[O-])c2)c1 | -3.23% [at 11.4 µM] (inactive) |  |
| O=C(c1cc(C(F)(F)F)cc(C(F)(F)F)c1)N1CCC[C@@]2(CCN(c3ncccn3)C2)C1 |  | 10 µM (active) |
| CCn1cnc2sc(C(=O)N3CCN(c4ccc(OC)cc4)CC3)c(C)c2c1=O |  | 12.6 µM (active) |
| N/N=C1/CC(=O)NC(=O)N1 | -21.1% [at 11.4 µM] (inactive) |  |
| COc1ccc(NC(=O)N2CC3(CCN(C(=O)c4c(C)noc4C)CC3)C2)cc1 | -24.2% (inactive) |  |
| CCOC(=O)c1nc2sc(C)c(C)c2c(=O)[nH]1 | -5.37% (inactive) |  |
| CCCn1nnc(NC(=O)c2ccc(-c3cccc(Cl)c3)o2)n1 |  | 28.2 µM (active) |
| CCc1noc(C)c1C(=O)Nc1nc(-c2cc(C)ccc2C)c(C)s1 |  | 3.55 µM (active) |
| O=C(/C=C/c1cccnc1)c1ccc(NC(=O)c2cccc(Br)c2)cc1 |  | 2.24 µM (active) |
| CO[C@H]1COC(=O)CCC[C@@H](C)[C@H](OC)COC(=O)[C@@H](C)NC(=O)C/C=C\[C@@H]1C | -24.2% [at 11.4 µM] (inactive) |  |
| Cc1ccnn2cc3c(=O)n(C)c(=O)n(C)c3c12 | -5.05% (inactive) |  |
